Screens as filed in PubChem BioAssay.
MBD2 inh: inhibitors of MBD2 binding to methylated DNA, primary screen, biochemical, TR-FRET, DNA-binding domain, human | hit rate 0.31% among 370,000 | AID 686964, 2013 | MBD2 binding to methylated oligonucleotide | Methyl-CpG-binding domain protein 2 (Homo sapiens), Q9UBB5 | inhibition, % at 4.4 µM; in the data active = inhibition above about 13%
Target sequence (Q9UBB5 whole entry, looked up, the tested form may be a part): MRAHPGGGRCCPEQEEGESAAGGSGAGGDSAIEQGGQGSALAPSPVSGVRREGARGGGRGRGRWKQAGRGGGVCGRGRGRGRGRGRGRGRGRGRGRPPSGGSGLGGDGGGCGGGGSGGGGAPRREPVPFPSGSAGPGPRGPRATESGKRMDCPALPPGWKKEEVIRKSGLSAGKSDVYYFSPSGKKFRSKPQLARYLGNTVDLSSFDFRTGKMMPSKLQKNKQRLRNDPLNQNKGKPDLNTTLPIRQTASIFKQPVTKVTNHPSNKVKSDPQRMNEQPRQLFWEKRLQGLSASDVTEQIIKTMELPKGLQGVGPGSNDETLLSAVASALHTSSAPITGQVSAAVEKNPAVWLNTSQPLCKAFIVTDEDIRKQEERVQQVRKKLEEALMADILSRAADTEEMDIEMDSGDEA
UBC13 inh: UBC13 polyubiquitin chain formation inhibitors, primary screen, biochemical, TR-FRET, uHTS. AID 485273, 2010. inhibition, % at 20 µM. hit rate 0.47% among 330,000. Ubiquitin-conjugating enzyme E2 N (Homo sapiens), P61088; in the data active = inhibition above about 45%, passing the limit was not always enough
Target sequence (P61088 whole entry, looked up): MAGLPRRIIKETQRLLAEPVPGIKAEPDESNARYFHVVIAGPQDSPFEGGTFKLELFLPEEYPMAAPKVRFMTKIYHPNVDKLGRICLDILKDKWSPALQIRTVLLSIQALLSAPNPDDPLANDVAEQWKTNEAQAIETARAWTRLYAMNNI
UHRF1 binding: UHRF1 methylated DNA binding inhibitors, primary screen, counter-screen for MBD2 inhibitor project, biochemical, TR-FRET, human UHRF1, single concentration | UHRF1 binding to methylated oligo | inhibition, % at 4.4 µM | E3 ubiquitin-protein ligase UHRF1 (Homo sapiens), Q96T88 | hit rate 0.75% among 370,000 | AID 687016, 2013; in the data active = inhibition above about 21%;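 note: UHRF1 SRA domain binding a hemimethylated CpG hairpin DNA probe; 0% = median of test compound wells and 100% = reference inhibitor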
Neddyl block: inhibitors of cullin neddylation, primary screen, biochemical, TR-FRET, uHTS, NAE and Ubc12; NEDD8-conjugating enzyme Ubc12 (Homo sapiens) + NEDD8-activating enzyme E1 regulatory …; AID 651699, 2012; hit rate 0.58% among 360,000; calls only at 25 µM; in the data active = inhibition above about 36%
Neddyl inh conf: blockade of NEDD8 conjugation to cullin – biochemical, TR-FRET, single concentration, confirmation; calls only at 25 µM; hit rate 13% among 1,800; AID 652217, 2013; shares compounds with Neddyl block; TR-FRET cullin neddylation biochemical assay; in the data active = inhibition above about 40%;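 note: neddylation substrate is the cullin 1 ring ligase complex with SKP2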
Starred values were filed as active, the others as inactive. Compounds with a hit are over-represented: about 1.8% of the library has one in this group of screens.

Screening CC(C)Cn1cc(C(=O)NCc2cccs2)c2c3ccccc3n(C)c2c1=O returned MBD2 inh -9.5, UBC13 inh -0.5, UHRF1 binding -4.6, Neddyl block active and Neddyl inh conf inactive.
COC(=O)c1cc(COc2ccc3oc(C)c(C(=O)OC)c3c2)c(C)o1 was read as MBD2 inh -2.1, UBC13 inh 5.9, UHRF1 binding 0.2 and Neddyl block inactive.
CN(C)CCN(C(=O)/C=C/c1cccs1)c1nc2ccc(Br)cc2s1 was read as MBD2 inh 0.9, UBC13 inh 22.5, UHRF1 binding -0.5, Neddyl block active and Neddyl inh conf inactive.
Screening O=C(O)c1ccc2[nH]c3c(c2c1)CSCC3 returned UBC13 inh 17.1 and Neddyl block inactive.
For O=C1C=C(c2cccnc2)CCC1 the results were MBD2 inh 1.2, UBC13 inh 2.4, UHRF1 binding -0.9 and Neddyl block inactive.
`COCCn1c(C)cc(/C=C(\C#N)C(=O)OC(C)C(=O)Nc2ccc(NC(C)=O)cc2)c1C` (centres undefined) gave MBD2 inh 1.6, UBC13 inh -5.5, UHRF1 binding -2.0, Neddyl block active and Neddyl inh conf inactive.
CC(C)=CCN1CCN(Cc2cn(C(C)C)c3ccccc23)CC1CCO (centres undefined) was read as MBD2 inh -5.2, UBC13 inh -2.0, UHRF1 binding -1.4 and Neddyl block inactive.
`COc1cc(/C=C/C(=O)NCc2cccnc2)cc(OC)c1OC` gave MBD2 inh -1.5, UBC13 inh 7.0, UHRF1 binding -1.2, Neddyl block active and Neddyl inh conf inactive.
For COc1ccc(CCNC(=O)c2cc3c(=O)n4cccc(C)c4nc3n(CC3CCCO3)c2=N)cc1 (centres undefined) the results were MBD2 inh 1.1, UBC13 inh 0.3, UHRF1 binding -0.9, Neddyl block active and Neddyl inh conf inactive.
Screening O=C(O)CNS(=O)(=O)c1ccc2[nH]c(=O)c(=O)[nH]c2c1 returned MBD2 inh 4.8, UBC13 inh 0.8, UHRF1 binding 4.8, Neddyl block active and Neddyl inh conf inactive.
Screening CC1CCCN(C(=O)COc2ccc(NC(=O)c3cccs3)cc2)C1 (centres undefined) returned MBD2 inh 2.0, UBC13 inh -8.7, UHRF1 binding 4.3 and Neddyl block inactive.
`CCc1ccc2nc(/N=C(\N)NC(=O)c3ccccc3)nc(C)c2c1` gave MBD2 inh 0.3, UBC13 inh 17.3, UHRF1 binding 1.4 and Neddyl block inactive.
For CCCCn1c(=O)c(-c2ccccc2)c(O)c2ccccc21 the results were MBD2 inh 2.7, UBC13 inh 3.8 and UHRF1 binding 3.0.
Screening CN(C)c1ccc(-c2[nH][nH]c(=O)c2NC(=O)c2ccccn2)cc1 returned MBD2 inh 14.8*, UHRF1 binding 15.8, Neddyl block active and Neddyl inh conf inactive.
O=C(NNS(=O)(=O)c1cc(Cl)cc(Cl)c1)c1sccc1-n1cccc1 was read as MBD2 inh 1.8, UBC13 inh -6.8, UHRF1 binding -2.2 and Neddyl block inactive.
Cc1nn(-c2ccccc2)c(C)c1/C=N/NC(=O)c1cc(C23CC4CC(CC(C4)C2)C3)[nH]n1 was read as MBD2 inh -4.0, UBC13 inh -11.9, UHRF1 binding 1.5 and Neddyl block inactive.
Screening N=c1c(C(=O)NCc2ccco2)cc2c(=O)n3ccccc3nc2n1Cc1ccc(Cl)cc1 returned MBD2 inh -4.7, UBC13 inh -1.4, UHRF1 binding 0.1, Neddyl block active and Neddyl inh conf inactive.
`Cc1cccc(N2CCN(C(=O)C3CCN(S(=O)(=O)N4CCOCC4)CC3)CC2C)c1` (centres undefined) gave MBD2 inh 2.0, UBC13 inh -7.6, UHRF1 binding 74.2* and Neddyl block inactive.
Screening CC(CCc1ccccc1)NC(=O)c1cc2sccc2n1C (centres undefined) returned UBC13 inh 8.3 and Neddyl block inactive.
Screening Cc1cccc(NC(=O)C2COc3ccccc3O2)n1 (centres undefined) returned MBD2 inh -4.6, UBC13 inh 6.2, UHRF1 binding -0.8 and Neddyl block inactive.
`O=C(Nc1nc(-c2ccc(Cl)s2)cs1)c1ccccc1` gave MBD2 inh -0.2, UBC13 inh -8.3, UHRF1 binding -1.6 and Neddyl block inactive.
COc1ccc2nc(C)cc(SCC(=O)Nc3c(C)cccc3C)c2c1 was read as MBD2 inh -6.1, UHRF1 binding -3.2 and Neddyl block inactive.
COc1cccc(C(c2c(NC(=O)c3ccccc3)sc(C)c2C)N2CCN(C)CC2)c1 (centres undefined) was read as MBD2 inh -0.3, UBC13 inh 17.6, UHRF1 binding -1.0, Neddyl block active and Neddyl inh conf inactive.
`Cc1cccn2c(=O)c(/C=N/O)c(NCc3ccccc3)nc12` gave MBD2 inh 2.5, UBC13 inh 12.6, UHRF1 binding 4.9 and Neddyl block active.
Screening CC(=O)c1c(O)cc(C)n(-c2ccc(F)cc2)c1=O returned MBD2 inh -0.8, UBC13 inh -3.5, UHRF1 binding 3.5 and Neddyl block inactive.
`CCCC(=O)N(c1ccc2oc(C)c(C(C)=O)c2c1)S(=O)(=O)c1ccc(C)c([N+](=O)[O-])c1` gave MBD2 inh -2.8, UBC13 inh -14.9, UHRF1 binding 0.3 and Neddyl block inactive.
For Cc1ccc(C(=O)N2CCN(c3ccc(N4CCOCC4)nn3)CC2)cc1C the results were MBD2 inh -4.2, UBC13 inh 9.8 and UHRF1 binding -1.5.
Screening CC(=O)c1ccc(S(=O)(=O)N2CCn3cccc3C2C)cc1 (centres undefined) returned MBD2 inh 4.9, UBC13 inh -4.9, UHRF1 binding 0.1 and Neddyl block inactive.
CCOC(=O)c1ccc(NC(=O)NCc2ccccc2OC)cc1 was read as MBD2 inh -2.6, UBC13 inh 5.2, UHRF1 binding -3.3 and Neddyl block inactive.
Screening O=C(Cn1nc(-c2ccccc2Cl)ccc1=O)Nc1ccc(Br)cc1 returned MBD2 inh 1.2, UBC13 inh -13.3, UHRF1 binding -1.7 and Neddyl block inactive.
Screening CSCCC(NC(=O)c1cccc([N+](=O)[O-])c1)C(=O)OCC(=O)N1CCCC1=O (centres undefined) returned MBD2 inh -6.4, UBC13 inh 4.8, UHRF1 binding 1.4 and Neddyl block inactive.
For O=C(Nc1ccc2nsnc2c1)c1cccs1 the results were MBD2 inh -2.4, UBC13 inh 9.3, UHRF1 binding -3.6 and Neddyl block inactive.
`CCCN(CCC)CCCNC(=O)c1cn(CCOC)c(=O)c2c1c1ccccc1n2C` gave MBD2 inh 2.8, UBC13 inh 23.9, UHRF1 binding 14.6, Neddyl block active and Neddyl inh conf inactive.
`COc1ccc(CCC(=O)Nc2cccc(S(=O)(=O)N3CCCCCC3)c2)cc1` gave MBD2 inh 1.3, UBC13 inh -1.7, UHRF1 binding -0.5 and Neddyl block inactive.
